The results in this text go back to PubChem BioAssay (NCI).

The nature of test [1]: NCI Yeast Anticancer Drug Screen. Data for the rad50 strain (AID 155).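 Further: 0% = growth of vehicle-only cultures of the same strain.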 To be noted: S. cerevisiae rad50 strain growth inhibition, active compounds read high. The essentials:
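Vehicle-treated cultures provide the reference for the growth inhibition reported for compound-exposed, repair-deficient yeast.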

Test [2] is described as follows: NCI Yeast Anticancer Drug Screen. Data for the mec2-1 strain (AID 157). To be noted: S. cerevisiae mec2-1 strain, active compounds read high. The essentials: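 Using mec2-1 yeast: add compound, measure growth, express inhibition versus vehicle-treated cultures.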
Test [3] can be described thus: NCI Yeast Anticancer Drug Screen. Data for the sgs1 mgt1 strain (AID 161).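 Further: 0% = growth of cultures given vehicle only.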 To be noted: S. cerevisiae sgs1 mgt1 strain, active compounds read high. The essentials: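 Percent growth inhibition was derived by comparing compound-exposed mutant yeast with vehicle-exposed cultures. The strain carries alterations in DNA damage repair.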
Test [4] can be described thus: NCI Yeast Anticancer Drug Screen. Data for the cln2 rad14 strain (AID 165).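 Further: 0% = growth equal to vehicle treated cultures.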 To be noted: S. cerevisiae cln2 rad14 strain, active compounds read high. In outline: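 Yeast strain cln2 rad14, bearing defects in cell cycle control and DNA repair, serves as the test system; values reflect growth inhibition compared with vehicle.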
Test [5] can be described thus: NCI Yeast Anticancer Drug Screen. Data for the bub3 strain (AID 167). The following applies: S. cerevisiae bub3 mutant strain, active compounds read high. In outline: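 Mutant yeast screening strain plus compound; vehicle-treated cultures serve as the 0% inhibition reference.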
Test [6] is described as follows: NCI Yeast Anticancer Drug Screen. Data for the mlh1 rad18 strain (AID 175). To be noted: S. cerevisiae mlh1 rad18 strain growth inhibition, active compounds read high. In outline: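 Steps: expose repair-defective yeast to compound; measure growth; express inhibition against vehicle-treated controls.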
Setting [7] is: at 5.0 µM (retest, dose inferred, filed as 0.5).
Where [8] appears, read: at 50.0 µM (retest, dose inferred, filed as 5.0).

About 79,000 compounds went through this panel and 15% of them were active in at least one assay; those are over-represented in the sample as a whole. A number with no mark means an inactive call. Calls of active or inactive are those of the source. No stated cut-off is given here; in the data, active means growth inhibition above about 70%; inactive means the rest.

`CCOC(=O)C1CCC(=O)O1` (configuration not stated): the growth inhibition in test [1] (setting [7]) is -4%; in test [1] (setting [8]) it was 43%; in test [1] (at 50.0 µM), -14%; in test [2] (setting [7]) it was 3%; in test [2] (setting [8]), 87% (active); in test [2] (at 50.0 µM), 7.85%. Besides, the growth inhibition in test [3] (setting [7]) is 4%; in test [3] (setting [8]), 78% (active); in test [3] (at 50.0 µM), 2.4%; in test [4] (setting [7]), -23%; in test [4] (setting [8]) it was 36%; in test [4] (at 50.0 µM) it was 16.6%. Also, the growth inhibition was 2% in test [5] (setting [7]); 93% (active) in test [5] (setting [8]); 10.8% in test [5] (at 50.0 µM); -1% in test [6] (setting [7]); 95% (active) in test [6] (setting [8]); -1.15% in test [6] (at 50.0 µM).
Consider `Cn1cc(NC(=O)c2cc(NC(=O)CCCCCCC(=O)Nc3cc(C(=O)Nc4cc(C(=O)NCCC(=N)N)n(C)c4)n(C)c3)cn2C)cc1C(=O)NCCC(=N)N`, for which the growth inhibition in test [1] (setting [7]) is 87% (active); in test [1] (setting [8]), 98% (active); in test [1] (at 50.0 µM), 91.8% (active); in test [2] (setting [7]), 89% (active); in test [2] (setting [8]) it was 99% (active); in test [2] (at 50.0 µM), 93.8% (active). The growth inhibition in test [3] (setting [7]) is 82% (active); in test [3] (setting [8]), 99% (active); in test [3] (at 50.0 µM), 93% (active); in test [4] (setting [7]), 44%; in test [4] (setting [8]), 95% (active); in test [4] (at 50.0 µM), 91.3% (active). The growth inhibition in test [5] (setting [7]) is 92% (active); in test [5] (setting [8]), 98% (active); in test [5] (at 50.0 µM) it was 92.2% (active); in test [6] (setting [7]), 90% (active); in test [6] (setting [8]) it was 98% (active); in test [6] (at 50.0 µM) it was 92.2% (active).
Turning to `CCCC/C=C\CCCCCCCCCC1=C(O)C(=O)C=C(OC)C1=O`, the growth inhibition is 65% in test [1] (setting [7]); 83% (active) in test [1] (setting [8]); 60.9% in test [1] (at 50.0 µM); 64% in test [2] (setting [7]); 89% (active) in test [2] (setting [8]); 69.6% in test [2] (at 50.0 µM). Further, the growth inhibition in test [3] (setting [7]) was 74% (active); in test [3] (setting [8]), 91% (active); in test [3] (at 50.0 µM) it was 65.3%; in test [4] (setting [7]) it was 40%; in test [4] (setting [8]), 62%; in test [4] (at 50.0 µM), 42.5%. The growth inhibition is 77% (active) in test [5] (setting [7]); 86% (active) in test [5] (setting [8]); 63% in test [5] (at 50.0 µM); 71% (active) in test [6] (setting [7]); 87% (active) in test [6] (setting [8]); 57.7% in test [6] (at 50.0 µM).
In the case of `Nc1cc(Br)cc2c1[nH]c1ccc(Br)cc12`, the growth inhibition in test [1] (setting [7]) was 46%; in test [1] (setting [8]), 98% (active); in test [1] (at 50.0 µM) it was 98.6% (active); in test [2] (setting [7]), 16%; in test [2] (setting [8]), 98% (active); in test [2] (at 50.0 µM) it was 99% (active). The growth inhibition was 59% in test [3] (setting [7]); 99% (active) in test [3] (setting [8]); 98.1% (active) in test [3] (at 50.0 µM); 3% in test [4] (setting [7]); 97% (active) in test [4] (setting [8]); 97.8% (active) in test [4] (at 50.0 µM). Also, the growth inhibition in test [5] (setting [7]) was 18%; in test [5] (setting [8]) it was 98% (active); in test [5] (at 50.0 µM), 98.5% (active); in test [6] (setting [7]), 58%; in test [6] (setting [8]), 98% (active); in test [6] (at 50.0 µM), 98.9% (active).
On to `CN(C)c1ccc(/C=C2/Oc3ccc(Cl)cc3C2=O)cc1`, for which the growth inhibition was -2% in test [1] (setting [7]); 98% (active) in test [1] (setting [8]); 87.8% (active) in test [1] (at 50.0 µM); 25% in test [2] (setting [7]); 98% (active) in test [2] (setting [8]); 90.7% (active) in test [2] (at 50.0 µM). Also, the growth inhibition in test [3] (setting [7]) is -5%; in test [3] (setting [8]), 97% (active); in test [3] (at 50.0 µM), 89.5% (active); in test [4] (setting [7]), 28%; in test [4] (setting [8]) it was 97% (active); in test [4] (at 50.0 µM) it was 89% (active). Further, the growth inhibition in test [5] (setting [7]) is -24%; in test [5] (setting [8]) it was 98% (active); in test [5] (at 50.0 µM), 89.9% (active); in test [6] (setting [7]), 19%; in test [6] (setting [8]) it was 97% (active); in test [6] (at 50.0 µM) it was 86% (active).
For `COC(=O)N1C2C=CC(=O)C(C=C2)N1C(=O)OC` (configuration not stated), the growth inhibition was -3% in test [1] (setting [7]); 30% in test [1] (setting [8]); 33.9% in test [1] (at 50.0 µM); 2% in test [2] (setting [7]); 38% in test [2] (setting [8]); 53.2% in test [2] (at 50.0 µM). The growth inhibition in test [3] (setting [7]) is 0%; in test [3] (setting [8]) it was 58%; in test [3] (at 50.0 µM) it was 47%; in test [4] (setting [7]), 1%; in test [4] (setting [8]), 23%; in test [4] (at 50.0 µM), 36.4%. For the same molecule, the growth inhibition is -1% in test [5] (setting [7]); 34% in test [5] (setting [8]); 60.6% in test [5] (at 50.0 µM); 18% in test [6] (setting [7]); 79% (active) in test [6] (setting [8]); 85% (active) in test [6] (at 50.0 µM).
Regarding `CCCCCCCCCCCCCCSC(=NCC)NCC`, the growth inhibition is 99% (active) in test [1] (setting [7]); 99% (active) in test [1] (setting [8]); 99.2% (active) in test [1] (at 50.0 µM); 100% (active) in test [2] (setting [7]); 100% (active) in test [2] (setting [8]); 99.5% (active) in test [2] (at 50.0 µM). Further, the growth inhibition in test [3] (setting [7]) was 100% (active); in test [3] (setting [8]), 100% (active); in test [3] (at 50.0 µM), 99.2% (active); in test [4] (setting [7]), 99% (active); in test [4] (setting [8]), 99% (active); in test [4] (at 50.0 µM), 97.4% (active). For the same molecule, the growth inhibition in test [5] (setting [7]) is 99% (active); in test [5] (setting [8]), 99% (active); in test [5] (at 50.0 µM) it was 99.3% (active); in test [6] (setting [7]), 99% (active); in test [6] (setting [8]), 99% (active); in test [6] (at 50.0 µM) it was 99% (active).
`COC(=O)c1c2c(cc3c1CC1(Cc4cc5c(c(C)c4C1)CCC5)C3)CCC2` (configuration not stated): the growth inhibition in test [1] (setting [7]) is 15%; in test [1] (setting [8]), 12%; in test [1] (at 50.0 µM), -32.5%; in test [2] (setting [7]), 6%; in test [2] (setting [8]), 5%; in test [2] (at 50.0 µM) it was -46.4%. In addition, the growth inhibition was 9% in test [3] (setting [7]); 12% in test [3] (setting [8]); -31.9% in test [3] (at 50.0 µM); -4% in test [4] (setting [7]); 13% in test [4] (setting [8]); -11.1% in test [4] (at 50.0 µM). For the same molecule, the growth inhibition is 14% in test [5] (setting [7]); 10% in test [5] (setting [8]); -13.1% in test [5] (at 50.0 µM); 12% in test [6] (setting [7]); 11% in test [6] (setting [8]); -22.9% in test [6] (at 50.0 µM).
Take `CCCCCCCCCCCC(=O)OCCN(CCOC(=O)CCCCCCCCCCC)C(=O)COC(=O)CCCCCCCCCCC`: the growth inhibition was -4% in test [1] (setting [7]); 39% in test [1] (setting [8]); 99.4% (active) in test [1] (at 50.0 µM); 1% in test [2] (setting [7]); 94% (active) in test [2] (setting [8]); 99.7% (active) in test [2] (at 50.0 µM). In addition, the growth inhibition in test [3] (setting [7]) is 3%; in test [3] (setting [8]) it was 92% (active); in test [3] (at 50.0 µM) it was 99.8% (active); in test [4] (setting [7]), -2%; in test [4] (setting [8]), 81% (active); in test [4] (at 50.0 µM) it was 99.3% (active). Besides, the growth inhibition in test [5] (setting [7]) is -2%; in test [5] (setting [8]) it was 60%; in test [5] (at 50.0 µM), 60.4%; in test [6] (setting [7]) it was 1%; in test [6] (setting [8]) it was 86% (active); in test [6] (at 50.0 µM) it was 99.3% (active).
